Laboratory results from paper PMC5540273 (PLoS ONE, 2017).

Tested on: INSR
Conditions: concentration: 1 μM,replicates: in singlicate; n = 1
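Note: KINOMEscan kinase panel screen.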

| Compound | %Inh |
| --- | --- |
| Cn1ccc2ncnc(Oc3ccc(NC(=O)Nc4cc(C(C)(C)C)on4)c(Cl)c3)c21 | 20% |
| COC(=O)c1cccc(NC(=O)NC2CCN(c3ccnc(Nc4cc(OC)c(OC)c(OC)c4)n3)C2)c1 (stereo not shown) [GSK1379767] | 11% |
| O=C(Nc1ccccc1)c1cccc(Oc2ccc3nccn3n2)c1 | 0% |

Tested on: IRAK1
Conditions: concentration: 1 μM,replicates: in singlicate; n = 1

| Compound | %Inh |
| --- | --- |
| Cn1ccc2ncnc(Oc3ccc(NC(=O)Nc4cnn(C(C)(C)C)c4)c(Cl)c3)c21 | 43% |
| COc1cc2ncn(-c3cc(OCC4CCCCC4)c(C(N)=O)s3)c2cc1OC [GSK204559] | 0% |
| COc1cccc(CNC(=O)NC2CCN(c3ccnc(Nc4cc(OC)c(OC)c(OC)c4)n3)C2)c1 (stereo not shown) [GSK1379765] | 73% |
| Cn1ccc2ncnc(Oc3ccc(NC(=O)Nc4cccc(C(F)(F)F)c4)c(F)c3)c21 | 0% |
| CNC(=O)c1ccccc1Nc1nc(Nc2cccc(CS(C)(=O)=O)c2)ncc1C.O=CO [GSK1520489] | 99.7% |
| C[C@@H](Oc1cc(-n2cnc3cc(-c4cnn(C)c4)ccc32)sc1C(N)=O)c1ccccc1Cl [GSK580432] | 45% |
| COc1cc(Nc2nccc(N3CCC(NC(=O)c4cccc(C#N)c4)C3)n2)cc(OC)c1OC (stereo not shown) [GSK1379751] | 58% |
| Cc1ccn2nc(-c3ccc(F)cc3)c(-c3ccncc3)c2c1.Cl [GW457859] | 13% |
| CN1CCN(CCNc2nc3cc(Oc4ccc(NC(=O)Nc5cc(C(F)(F)F)ccc5F)cc4)ccc3[nH]2)CC1.Cl.Cl [GW768504] | 0% |
| NC(=O)c1ccc(-c2cc3ncnc(SCC(=O)O)c3s2)cc1 | 70% |
| CC(=O)c1c(-c2ccncc2)[nH]c(-c2ccncc2)c1C [GW493036] | 85% |
| O=C(Nc1cccc(C(F)(F)F)c1)c1cccc(Oc2ccc3nccn3n2)c1 | 25% |
| CC(=O)Nc1nc2cnc(Nc3cc(NC(=O)c4cccc(CC(C)(C)C#N)c4)ccc3C)nc2s1 | 9% |
| COc1ccc(Nc2nccc(N3CCC(NC(=O)c4cccc(C#N)c4)C3)n2)cc1 (stereo not shown) [GSK1379730] | 10% |
| Cl.c1ccc(Oc2ccc(Nc3ccnc4cc(-c5ccc(CN6CCNCC6)o5)ccc34)cc2)nc1 [GW567142] | 0% |
| O=C(Nc1ccc(Oc2ccc3nc(NC(=O)C4CC4)cn3n2)c(F)c1)c1cccn(-c2ccccc2)c1=O | 0% |
| Cl.Cl.NC[C@H](CC1CCCCC1)NC(=O)c1ccc(-c2ccnc3[nH]ccc23)s1 [GSK1581428] | 57% |
| COC(=O)Nc1nc2cc(Oc3ccc(NC(=O)Nc4cc(C(F)(F)F)ccc4Cl)cc3)ccc2[nH]1.Cl [GW697465] | 23% |
| CC(C(=O)NC1CCN(c2ccnc(Nc3ccc(F)cc3)n2)C1)c1ccc(Cl)cc1 (stereo not shown) [GSK1379713] | 0% |

| Compound | %Inh |
| --- | --- |
| O=C(NCC1CC1)c1ccc(-c2cc(C(=O)NC3CC3)ccc2F)cc1 [GW810445] | 0% |
| CCN1CCN(CCCC(=O)Nc2n[nH]c3nc(-c4ccc(O)cc4)c(Br)cc23)CC1 [SB-731579] | 0% |
| Cc1nnc(-c2ccc3occ(-c4ccc(S(C)=O)cc4)c3n2)o1 (stereo not shown) | 0% |
| CC(C)S(=O)(=O)N1CCN(Cc2ccc3c(c2)nc(NC(=O)c2ccsc2)n3C[C@H](O)c2ccccc2)CC1 [GW635815] | 90% |
| Cn1ccc2ncnc(Oc3ccc(NC(=O)Nc4cccc(C(F)(F)F)c4)c(Cl)c3)c21 | 0% |
| Cn1ccc2ncnc(Oc3ccc(NC(=O)Nc4ccnc(C(F)(F)F)c4)c(Cl)c3)c21 | 14% |
| Cc1cccc2c(-c3ccncc3)c(-c3ccc(F)cc3)nn12.Cl [GW461487] | 9% |
| Cc1ccc2c(-c3ccnc(Nc4ccc(C(F)(F)F)cc4)n3)cnn2n1 [GW819776] | 73% |
| Cc1n[nH]c2cc(Nc3ccnc(Nc4cccc(CN5CCOCC5)c4)n3)ccc12 [GW682569] | 79% |
| CCn1c(-c2nonc2N)nc2cncc(Br)c21 [SB-738004] | 63% |
| CN1CCN(CCCNc2nccc(-c3c(-c4ccc(F)cc4)nn4cc(C(N)=O)ccc34)n2)CC1 [GW622475] | 29% |
| Nc1nccc(-c2ccc3c(N)n[nH]c3c2)n1 [GSK1034945] | 45% |
| Cc1ccc(C(=O)Nc2ccc(Oc3ccc4nc(NC(=O)C5CC5)cn4c3)c(F)c2)c(=O)n1-c1ccccc1 | 0% |
| Cn1ccc2ncnc(Oc3ccc(NC(=O)Nc4cncc(C(F)(F)F)c4)c(Cl)c3)c21 | 0% |
| NC(=O)Nc1sc(-c2ccc(F)cc2)cc1C(N)=O [GW789449] | 41% |
| Cn1ccc2ncnc(Oc3ccc(NC(=O)Nc4cc(C(C)(C)C)on4)c(Cl)c3)c21 | 61% |
| COC(=O)c1cccc(NC(=O)NC2CCN(c3ccnc(Nc4cc(OC)c(OC)c(OC)c4)n3)C2)c1 (stereo not shown) [GSK1379767] | 62% |
| O=C(Nc1ccccc1)c1cccc(Oc2ccc3nccn3n2)c1 | 25% |
